# According to PubChem BioAssay AID2447 (National Center for Advancing Translational Sciences (NCATS), 2010):
# This is one part of the list. Records with an inconclusive call do not appear. Activity calls are given as the source filed them. The call rests on the fitted dose curve.
# Experiment: Cell Viability Secondary Assay for Inhibitors of the Interaction of Thyroid Hormone Receptor and Steroid Receptor Coregulator 2
# Details: HepG2 viability, ATP luminescence (CellTiter-Glo), 72 h
# Source text: NIH Molecular Libraries Probe Production Network [MLPCN] NIH Chemical Genomics Center [NCGC] MLPCN Grant: DK058080 Assay Provider: R. Kip Guy, St. Jude Children's Research Hospital NCGC Assay Overview: Thyroid receptor (TR) regulates many homeostatic processes including basal metabolism, cardiovascular function, body weight, and lipid trafficking. TR modulators are potential therapeutics for obesity and hyperlipidemias but current thyroid analogs have undesirable side effects, particularly cardiac stimulation. This secondary assay characterized compounds identified in the qHTS for Inhibitors of the Interaction of Thyroid Hormone Receptor and Steroid Receptor Coregulator 2 (PubChem AID 1485). The effect of compounds on the viability of HepG2 cells was assessed by measuring ATP levels.
# NCGC Assay Protocol Summary: HepG2 cells were grown to 80% confluence, collected, and cells were dispensed at 500 cells/25 ul/well into 384 well plates (Costar 3712). Following transfer of 100 nL compound (ranging from 2.5 nM to 50 uM), cells were incubated for 72 hours at 37 C and 5% CO2. Following this incubation, plates were equilibrated at ambient temperature for 30 min, 25 ul of CellTiter-Glo (Promega) was added and luminescence was detected by an EnVision (PerkinElmer) reader.
Structure (SMILES),outcome,Potency
O=C(COC(=O)c1cccc([N+](=O)[O-])c1)NC1C2CC3CC(C2)CC1C3 (stereo not drawn),inactive,
CS(=O)(=O)c1ccc(C(=O)OCC(=O)N2CCNc3ccccc32)cc1[N+](=O)[O-],,18 µM (active)
CS(=O)(=O)c1ccc(C(=O)OCC(=O)N2CCC(c3ccccc3)CC2)cc1[N+](=O)[O-],,8.9 µM (active)
